What all share (test): DAPPL (digital affinity profiling via proximity ligation, sequencing); 10 mM Tris-HCl pH 7.5, 50 mM NaCl, 1 mM DTT, 4% glycerol, room temperature, 30 min; GST-TFs on glutathione beads, 16-mer random dsDNA library, 0.1% formaldehyde crosslink after washing; high values mean tight binding
Holding throughout (details): protein: recombinant; tags: N-terminal GST; dsDNA, one strand shown

Experiment [1] addresses T1, FLI1 (Homo sapiens, UniProt Q01543 1-452).
T1 sequence: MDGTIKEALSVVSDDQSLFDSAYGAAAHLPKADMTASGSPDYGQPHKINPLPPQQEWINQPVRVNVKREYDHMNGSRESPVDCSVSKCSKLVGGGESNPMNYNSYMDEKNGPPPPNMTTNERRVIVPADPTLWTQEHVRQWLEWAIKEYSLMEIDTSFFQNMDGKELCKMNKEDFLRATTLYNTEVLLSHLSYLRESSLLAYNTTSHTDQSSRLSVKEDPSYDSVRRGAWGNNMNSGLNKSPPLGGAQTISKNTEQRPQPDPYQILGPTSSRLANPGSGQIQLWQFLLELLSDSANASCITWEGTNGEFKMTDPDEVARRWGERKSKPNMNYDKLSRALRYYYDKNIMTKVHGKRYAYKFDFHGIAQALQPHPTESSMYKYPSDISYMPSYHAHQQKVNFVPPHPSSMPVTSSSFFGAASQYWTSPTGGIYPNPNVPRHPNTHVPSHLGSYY
The method, boiled down:
(§1)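 The binding signal reported is, for every hexamer, its read frequency for a factor over its read frequency for the tag-only sample. Reads came from pools of yeast-expressed, GST-fused human transcription factors on glutathione beads, barcoded with DNA and mixed with that sample, which were incubated with 200 nmole of a random double-stranded 16-mer DNA library in Tris/NaCl/DTT/glycerol buffer at room temperature for 30 min. After washing, the pools were crosslinked with 0.1% formaldehyde, proximity-ligated with BsaI/T4 ligase for 1 h at 37 °C, PCR-amplified and sequenced on an Illumina NextSeq500.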

In experiment [2] the target is T2, ELK1 (Homo sapiens, UniProt P19419 1-428).
T2 sequence: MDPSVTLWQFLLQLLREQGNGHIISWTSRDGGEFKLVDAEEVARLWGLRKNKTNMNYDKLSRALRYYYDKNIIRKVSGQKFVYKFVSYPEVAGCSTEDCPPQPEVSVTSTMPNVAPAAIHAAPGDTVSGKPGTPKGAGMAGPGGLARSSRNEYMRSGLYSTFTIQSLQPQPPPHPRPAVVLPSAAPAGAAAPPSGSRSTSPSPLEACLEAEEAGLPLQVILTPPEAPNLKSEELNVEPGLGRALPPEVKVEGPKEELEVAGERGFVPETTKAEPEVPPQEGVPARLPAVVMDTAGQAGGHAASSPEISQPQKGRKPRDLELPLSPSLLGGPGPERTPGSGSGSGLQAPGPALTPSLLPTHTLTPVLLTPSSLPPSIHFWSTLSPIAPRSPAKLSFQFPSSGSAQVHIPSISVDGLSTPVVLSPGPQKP
The method, boiled down:
as §1

The target of experiment [3] is T3, GABPA (Homo sapiens, UniProt Q06546 1-454).
T3 sequence: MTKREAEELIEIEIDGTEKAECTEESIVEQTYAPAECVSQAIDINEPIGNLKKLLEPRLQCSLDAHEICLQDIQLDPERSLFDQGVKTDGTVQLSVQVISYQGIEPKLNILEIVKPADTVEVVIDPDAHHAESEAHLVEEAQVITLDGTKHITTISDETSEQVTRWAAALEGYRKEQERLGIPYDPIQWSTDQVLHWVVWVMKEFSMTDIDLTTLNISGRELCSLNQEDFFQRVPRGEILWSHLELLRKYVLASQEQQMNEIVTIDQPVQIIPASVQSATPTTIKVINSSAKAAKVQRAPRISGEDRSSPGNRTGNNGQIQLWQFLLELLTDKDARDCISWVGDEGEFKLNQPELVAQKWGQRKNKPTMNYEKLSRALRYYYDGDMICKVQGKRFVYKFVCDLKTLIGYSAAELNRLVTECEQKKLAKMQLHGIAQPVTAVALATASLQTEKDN
The method, boiled down: as §1

Experiment [4] has as its target T4, ERG (Homo sapiens, UniProt P11308 1-479).
T4 sequence: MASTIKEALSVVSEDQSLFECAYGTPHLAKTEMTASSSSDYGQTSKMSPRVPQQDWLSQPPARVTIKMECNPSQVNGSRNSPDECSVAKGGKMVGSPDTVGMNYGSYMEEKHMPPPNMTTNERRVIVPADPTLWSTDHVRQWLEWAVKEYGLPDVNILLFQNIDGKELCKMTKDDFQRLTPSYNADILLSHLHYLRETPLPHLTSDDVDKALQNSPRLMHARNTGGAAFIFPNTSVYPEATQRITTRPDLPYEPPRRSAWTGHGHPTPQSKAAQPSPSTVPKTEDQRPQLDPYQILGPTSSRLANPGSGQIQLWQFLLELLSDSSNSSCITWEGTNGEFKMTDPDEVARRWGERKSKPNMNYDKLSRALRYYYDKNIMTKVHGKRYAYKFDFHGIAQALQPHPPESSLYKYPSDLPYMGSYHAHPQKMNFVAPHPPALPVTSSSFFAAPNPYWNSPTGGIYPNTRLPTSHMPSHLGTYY
The method, boiled down: as §1

Experiment [5] has as its target ELF1 (Homo sapiens, UniProt P32519 1-619). The method, boiled down: as §1
For experiment [6], the target named is T5, EHF (Homo sapiens, UniProt Q9NZC4 1-300).
T5 sequence: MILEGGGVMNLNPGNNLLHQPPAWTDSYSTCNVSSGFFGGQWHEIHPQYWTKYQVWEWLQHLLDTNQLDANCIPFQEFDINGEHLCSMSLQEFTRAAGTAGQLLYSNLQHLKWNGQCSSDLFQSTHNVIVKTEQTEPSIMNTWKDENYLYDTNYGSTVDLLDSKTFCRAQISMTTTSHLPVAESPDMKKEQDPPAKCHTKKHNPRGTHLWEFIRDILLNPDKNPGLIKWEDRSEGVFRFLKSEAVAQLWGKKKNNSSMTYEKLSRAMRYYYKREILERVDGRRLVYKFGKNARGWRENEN
The method, boiled down:
as §1

Experiment [7] addresses SPI1 (Homo sapiens, UniProt P17947 1-270). The method, boiled down: as §1
For experiment [8], the target named is SPIB (Homo sapiens, UniProt Q01892 1-262). A digest of the protocol:
as §1

For experiment [9], the target named is T6, ELK3 (Homo sapiens, UniProt P41970 1-407).
T6 sequence: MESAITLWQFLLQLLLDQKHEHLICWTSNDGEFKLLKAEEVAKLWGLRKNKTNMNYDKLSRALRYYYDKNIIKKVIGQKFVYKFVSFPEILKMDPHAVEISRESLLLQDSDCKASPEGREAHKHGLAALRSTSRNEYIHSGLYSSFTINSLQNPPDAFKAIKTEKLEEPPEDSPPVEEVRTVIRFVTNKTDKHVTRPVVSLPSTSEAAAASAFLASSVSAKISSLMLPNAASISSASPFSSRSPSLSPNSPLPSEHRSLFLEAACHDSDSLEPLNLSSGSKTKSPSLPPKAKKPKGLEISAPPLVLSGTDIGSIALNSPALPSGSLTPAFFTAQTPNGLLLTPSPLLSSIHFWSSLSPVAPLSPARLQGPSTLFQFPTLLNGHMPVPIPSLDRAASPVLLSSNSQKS
A digest of the protocol: as §1

For experiment [10], the target named is T7, FEV (Homo sapiens, UniProt Q99581 1-238).
T7 sequence: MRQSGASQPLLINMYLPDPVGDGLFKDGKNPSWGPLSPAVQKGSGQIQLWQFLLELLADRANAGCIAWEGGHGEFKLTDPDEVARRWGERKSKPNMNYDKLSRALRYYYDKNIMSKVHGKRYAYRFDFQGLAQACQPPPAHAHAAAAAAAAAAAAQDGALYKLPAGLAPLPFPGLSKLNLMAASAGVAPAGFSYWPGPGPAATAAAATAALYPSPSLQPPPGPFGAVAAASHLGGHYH
A digest of the protocol: as §1

For experiment [11], the target named is ETV5 (Homo sapiens, UniProt P41161 1-510). A digest of the protocol: as §1
ETV5, sequence (P41161 whole entry): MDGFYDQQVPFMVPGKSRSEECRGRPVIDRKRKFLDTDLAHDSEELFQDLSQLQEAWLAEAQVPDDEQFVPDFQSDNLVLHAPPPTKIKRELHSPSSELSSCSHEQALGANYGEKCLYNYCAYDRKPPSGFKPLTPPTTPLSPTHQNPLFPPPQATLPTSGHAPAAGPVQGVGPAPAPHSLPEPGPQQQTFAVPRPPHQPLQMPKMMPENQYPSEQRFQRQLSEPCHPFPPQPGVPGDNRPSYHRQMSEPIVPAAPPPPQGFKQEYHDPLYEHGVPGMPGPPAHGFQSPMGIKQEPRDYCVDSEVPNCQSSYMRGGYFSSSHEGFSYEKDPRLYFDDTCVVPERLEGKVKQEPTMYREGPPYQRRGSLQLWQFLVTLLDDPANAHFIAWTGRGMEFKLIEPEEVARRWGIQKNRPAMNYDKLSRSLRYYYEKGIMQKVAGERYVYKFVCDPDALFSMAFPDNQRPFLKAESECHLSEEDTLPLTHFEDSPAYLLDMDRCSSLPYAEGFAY
The target in experiment [12] is T8, SPIC (Homo sapiens, UniProt Q8N5J4 1-248).
T8 sequence: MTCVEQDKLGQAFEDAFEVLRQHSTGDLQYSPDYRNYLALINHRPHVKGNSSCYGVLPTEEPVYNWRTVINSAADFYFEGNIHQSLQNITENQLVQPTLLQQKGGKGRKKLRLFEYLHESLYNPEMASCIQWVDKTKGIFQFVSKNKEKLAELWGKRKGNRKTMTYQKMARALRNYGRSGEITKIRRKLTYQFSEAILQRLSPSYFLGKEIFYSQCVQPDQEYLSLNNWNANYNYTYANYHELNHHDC
A digest of the protocol:
as §1

For experiment [13], the target named is ELF4 (Homo sapiens, UniProt Q99607 1-663). A digest of the protocol: as §1
ELF4, sequence (Q99607 whole entry): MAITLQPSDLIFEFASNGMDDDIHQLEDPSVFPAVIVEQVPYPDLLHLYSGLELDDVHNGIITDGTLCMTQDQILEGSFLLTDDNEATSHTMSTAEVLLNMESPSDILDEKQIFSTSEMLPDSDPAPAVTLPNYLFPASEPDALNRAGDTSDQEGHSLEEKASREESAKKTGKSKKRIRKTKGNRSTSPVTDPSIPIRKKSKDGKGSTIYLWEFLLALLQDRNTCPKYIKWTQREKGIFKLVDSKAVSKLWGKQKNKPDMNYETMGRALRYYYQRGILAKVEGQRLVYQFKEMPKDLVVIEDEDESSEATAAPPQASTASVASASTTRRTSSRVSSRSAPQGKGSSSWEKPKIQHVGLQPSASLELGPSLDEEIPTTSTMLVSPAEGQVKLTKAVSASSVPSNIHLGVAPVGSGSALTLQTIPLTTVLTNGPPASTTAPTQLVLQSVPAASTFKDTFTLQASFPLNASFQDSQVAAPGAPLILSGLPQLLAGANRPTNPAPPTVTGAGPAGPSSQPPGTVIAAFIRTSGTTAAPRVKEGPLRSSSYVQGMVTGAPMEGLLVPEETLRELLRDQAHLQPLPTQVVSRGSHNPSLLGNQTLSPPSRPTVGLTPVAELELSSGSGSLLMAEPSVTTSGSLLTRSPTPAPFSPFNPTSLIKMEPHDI
The target in experiment [14] is T9, ELK4 (Homo sapiens, UniProt P28324-2 1-405).
T9 sequence: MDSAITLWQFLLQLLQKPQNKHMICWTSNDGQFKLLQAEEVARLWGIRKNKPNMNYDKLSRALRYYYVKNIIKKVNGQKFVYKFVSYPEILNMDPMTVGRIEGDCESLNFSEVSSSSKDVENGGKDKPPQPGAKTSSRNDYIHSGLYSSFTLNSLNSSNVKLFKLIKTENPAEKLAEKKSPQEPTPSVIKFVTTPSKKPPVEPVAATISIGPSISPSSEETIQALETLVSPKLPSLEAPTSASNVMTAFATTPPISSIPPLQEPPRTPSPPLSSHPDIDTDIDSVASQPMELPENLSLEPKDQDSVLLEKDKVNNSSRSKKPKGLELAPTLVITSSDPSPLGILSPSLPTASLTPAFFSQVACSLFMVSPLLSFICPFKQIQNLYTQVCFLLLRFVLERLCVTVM
A digest of the protocol: as §1

Experiment [15] has as its target T10, ETV2 (Homo sapiens, UniProt O00321 1-342).
T10 sequence: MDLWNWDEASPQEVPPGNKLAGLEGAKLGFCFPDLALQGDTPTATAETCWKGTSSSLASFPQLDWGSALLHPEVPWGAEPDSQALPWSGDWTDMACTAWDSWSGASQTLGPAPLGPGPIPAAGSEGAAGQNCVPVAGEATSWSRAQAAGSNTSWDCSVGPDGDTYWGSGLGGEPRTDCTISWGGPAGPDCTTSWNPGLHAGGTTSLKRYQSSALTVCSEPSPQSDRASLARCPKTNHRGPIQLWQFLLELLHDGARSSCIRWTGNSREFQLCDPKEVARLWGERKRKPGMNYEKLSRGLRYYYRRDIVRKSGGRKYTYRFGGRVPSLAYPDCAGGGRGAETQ
The method, boiled down: as §1

For experiment [16], the target named is T11, ELF3 (Homo sapiens, UniProt P78545 1-371).
T11 sequence: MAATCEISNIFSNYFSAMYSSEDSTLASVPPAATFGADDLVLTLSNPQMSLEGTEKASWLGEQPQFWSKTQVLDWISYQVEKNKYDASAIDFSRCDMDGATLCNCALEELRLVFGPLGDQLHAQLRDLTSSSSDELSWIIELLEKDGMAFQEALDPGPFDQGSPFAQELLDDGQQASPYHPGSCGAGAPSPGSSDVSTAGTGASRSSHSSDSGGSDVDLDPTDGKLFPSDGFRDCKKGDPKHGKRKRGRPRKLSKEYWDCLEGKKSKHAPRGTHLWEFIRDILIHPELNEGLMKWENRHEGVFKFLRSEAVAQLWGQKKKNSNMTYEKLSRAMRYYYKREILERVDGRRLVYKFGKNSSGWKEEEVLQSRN
The method, boiled down: as §1

In experiment [17] the target is ETV1 (Homo sapiens, UniProt P50549 1-477). The method, boiled down:
as §1

ELF1, sequence (P32519 whole entry): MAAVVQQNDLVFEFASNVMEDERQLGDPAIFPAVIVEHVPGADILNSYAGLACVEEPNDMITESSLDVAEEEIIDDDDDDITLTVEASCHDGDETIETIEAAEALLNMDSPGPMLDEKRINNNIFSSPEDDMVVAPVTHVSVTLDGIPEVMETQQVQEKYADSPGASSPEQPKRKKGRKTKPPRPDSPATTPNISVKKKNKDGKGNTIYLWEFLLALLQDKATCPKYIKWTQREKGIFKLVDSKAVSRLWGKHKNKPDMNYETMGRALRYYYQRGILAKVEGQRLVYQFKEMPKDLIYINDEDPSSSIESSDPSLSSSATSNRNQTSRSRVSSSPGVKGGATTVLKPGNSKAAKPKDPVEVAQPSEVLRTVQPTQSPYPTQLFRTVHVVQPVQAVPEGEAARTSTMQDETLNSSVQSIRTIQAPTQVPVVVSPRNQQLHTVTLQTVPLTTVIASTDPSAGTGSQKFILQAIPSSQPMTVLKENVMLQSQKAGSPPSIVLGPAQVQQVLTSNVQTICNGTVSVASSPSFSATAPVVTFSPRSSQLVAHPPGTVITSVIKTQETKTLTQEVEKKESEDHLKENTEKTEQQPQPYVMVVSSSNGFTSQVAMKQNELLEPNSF
SPIB, sequence (Q01892 whole entry): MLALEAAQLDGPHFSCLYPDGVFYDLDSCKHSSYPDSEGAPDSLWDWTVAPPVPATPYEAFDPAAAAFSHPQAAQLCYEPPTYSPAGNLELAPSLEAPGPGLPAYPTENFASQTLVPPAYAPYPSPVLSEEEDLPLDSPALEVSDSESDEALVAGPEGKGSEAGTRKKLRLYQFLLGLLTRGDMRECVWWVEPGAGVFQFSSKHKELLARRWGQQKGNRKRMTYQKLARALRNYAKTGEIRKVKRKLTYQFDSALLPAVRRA
ETV1, sequence (P50549 whole entry): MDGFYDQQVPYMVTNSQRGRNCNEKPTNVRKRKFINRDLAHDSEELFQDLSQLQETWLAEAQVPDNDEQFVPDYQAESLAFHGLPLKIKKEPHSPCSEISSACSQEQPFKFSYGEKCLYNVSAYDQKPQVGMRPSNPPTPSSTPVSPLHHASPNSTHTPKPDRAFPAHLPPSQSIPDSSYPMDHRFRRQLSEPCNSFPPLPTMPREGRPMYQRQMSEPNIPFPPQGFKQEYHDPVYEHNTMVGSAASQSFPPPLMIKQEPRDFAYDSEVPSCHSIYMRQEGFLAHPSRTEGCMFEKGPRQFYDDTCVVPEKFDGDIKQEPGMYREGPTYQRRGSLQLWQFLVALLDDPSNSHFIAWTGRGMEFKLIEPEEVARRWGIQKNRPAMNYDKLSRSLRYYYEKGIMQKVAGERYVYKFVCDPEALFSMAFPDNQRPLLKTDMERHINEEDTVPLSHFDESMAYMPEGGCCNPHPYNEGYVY

For the sequence CGACCG, the binding signal is 1.2 fold enrichment (6-mer frequency, TF over GST control) in experiment [1]; 1.19 fold enrichment (6-mer frequency, TF over GST control) in experiment [2]; 1.21 fold enrichment (6-mer frequency, TF over GST control) in experiment [3]; 1.36 fold enrichment (6-mer frequency, TF over GST control) in [4]; 1.17 fold enrichment (6-mer frequency, TF over GST control) in [5]; 1.11 fold enrichment (6-mer frequency, TF over GST control) in experiment [6]. The binding signal was 1.06 fold enrichment (6-mer frequency, TF over GST control) in experiment [7]; 1.07 fold enrichment (6-mer frequency, TF over GST control) in experiment [8]; 1.21 fold enrichment (6-mer frequency, TF over GST control) in experiment [9]; 1.6 fold enrichment (6-mer frequency, TF over GST control) in [10]; 1.19 fold enrichment (6-mer frequency, TF over GST control) in experiment [11]; 1.09 fold enrichment (6-mer frequency, TF over GST control) in [12]. In addition, the binding signal was 1.28 fold enrichment (6-mer frequency, TF over GST control) in experiment [13]; 1.17 fold enrichment (6-mer frequency, TF over GST control) in experiment [14]; 1.35 fold enrichment (6-mer frequency, TF over GST control) in [15]; 1.27 fold enrichment (6-mer frequency, TF over GST control) in [16]; 1.26 fold enrichment (6-mer frequency, TF over GST control) in [17].

(Values after PMC7862700, “An all-to-all approach to the identification of sequence-specific readers for epigenetic DNA modifications on cytosine”.)
